# Measured values published in PubChem BioAssay AID1566 (Sanford-Burnham Center for Chemical Genomics, 2009).
# Out of some 290,000 compounds screened, about 1,800 (0.62%) were called active. This is one part of a sample in which actives are shown more often than they occur. Unmarked numbers belong to inactive results. No stated cut-off is given here; in the data, active means inhibition above about 50%; inactive means the rest.
# Assay: inhibition of NOD2-driven NF-kB reporter – cell-based, luminescence, uHTS, HEK293 (AID 1566)
# Conditions: HEK293 NOD2/NF-kB luciferase reporter, at 4 µM, hits give high values
row,SMILES,inhibition
1,Cc1cccc(-n2ncc3c(NC4CCCCC4)ncnc32)c1,7.4%
2,S=C(Nc1cc(Cl)cc(Cl)c1)N1CCN(c2ccccn2)CC1,14.1%
3,COc1cccc(N(CC(=O)NC2CCCC2)C(=O)CCC(=O)Nc2cc(C)on2)c1,2.5%
4,CC(C)CNC(=O)c1cccc(C(=O)NCC(C)C)c1,7.3%
5,COc1cc(NC(=O)c2cc3ccccc3cc2OC)ccc1NC(=O)c1cccs1,45.8%
6,CC(=O)c1c(C)[nH]c(C(=O)OCC(=O)Nc2cc(Cl)ccc2[N+](=O)[O-])c1C,5.7%
7,CCN(CC)c1ncnc2ccc(Br)cc12,65.5% (active)
8,CC1CCN(S(=O)(=O)c2ccc(S(=O)(=O)N3CCCC3)cc2)CC1,-1.3%
9,CCOc1ccc(-c2nc3n(c(=O)c2C#N)CCS3)cc1,-0.8%
10,COC(=O)c1ccc2nc(NC(=O)C(C)(C)C)sc2c1,-3.1%
11,CC(C)CC(NC(=O)OC(C)(C)C)C(=O)NC(C(=O)N1CCCC1C(N)=O)C(C)C (stereo unspecified),4.1%
12,COc1ccc(N(CC(=O)N/N=C/c2ccc(N(C)C)cc2)S(=O)(=O)c2ccccc2)cc1,-57%
13,CCOC(=O)c1c(NC(=O)CSc2nc3ccccc3c(=O)n2-c2ccc(F)cc2)sc(C(C)=O)c1C,-19.4%
14,O=C(CCNS(=O)(=O)c1ccc(Br)cc1)NCCc1ccc(Cl)cc1,-1.7%
15,Cc1ccc(NC(=S)N2CCC(NC(=O)c3ccc(C)cc3)CC2)cc1,-13.6%
16,COc1ccc(-c2nc3ccccc3n2Cc2ccccc2)cc1,-2.8%
17,CCCOc1ccc(C(O)(CCC)CCN2CCCCC2)cc1 (stereo unspecified),3.4%
18,Cc1ccc(S(=O)(=O)NCC(=O)OCC(=O)c2ccc(Br)s2)cc1,-2.2%
19,Cn1c(=O)n(CC(=O)O)c(=O)c2c1nc1n2CCCN1CCc1ccccc1,4.6%
20,Cc1nnsc1C(=O)NC1CCCc2c1cnn2-c1cc(F)cc(F)c1 (stereo unspecified),21.9%
21,Cc1ccc(NC(=O)C(CC(C)C)NC(N)=O)cc1Cl (stereo unspecified),-3.3%
22,Cc1cc(OCC(=O)NCCCn2ccnc2)c2c(C)c(C)c(=O)oc2c1,-3.4%
23,CC(=O)CSc1nnc(Cc2ccc([N+](=O)[O-])cc2)o1,9.2%
24,C=C(C)COc1ccc(-c2nc(N)nc(C)c2-c2ccc(OC)cc2)c(O)c1,20.5%

row,SMILES,inhibition
1,CC[n+]1c(/C=C/c2ccc(N(C)C)cc2)ccc2ccccc21,17.2%
2,Cc1ccc(NS(=O)(=O)c2cccc(C(=O)NNC(=O)c3cccn3C)c2)c(C)c1,-2.3%
3,CC1CCCN(C(=O)c2nn(C)c3c2CSc2ccccc2-3)C1 (stereo unspecified),8%
4,CCS(=O)(=O)N1CCN=C1SCc1cccc(F)c1,8.5%
5,Cc1nn(-c2cc(N3CCCCC3)ccc2[N+](=O)[O-])c(=O)c2ccccc12,-6.2%
6,CC(C)(C)NC(=O)NC(=O)COC(=O)Cc1c(Cl)cccc1Cl,1.1%
7,CCSc1nc(-c2ccccc2)c(C#N)c(=O)[nH]1,20%
8,Cc1ccccc1NS(=O)(=O)c1cc(OCC(N)=O)c(C)cc1Cl,0.2%
9,CN1CCc2nc(NC(=O)COc3ccc4ccccc4c3)sc2C1,-39.7%
10,CCOC(=O)N/N=C/c1c(C)nn(-c2ccccc2Cl)c1Cl,-45.5%
11,O=C1OC(c2ccccc2)c2ccccc21 (stereo unspecified),-11.5%
12,COc1ccc(/C=N/Nc2nnc(-c3ncc[nH]3)c3ccccc23)cc1,-81.3%
13,O=C(CN1CCc2ccccc2C1)Nc1cc(S(=O)(=O)N2CCOCC2)ccc1N1CCOCC1,-2.4%
14,CN1CCN(CC(=O)Nc2ccccc2Oc2ccccc2)CC1,15.7%
15,O=C(Nc1nc2cc3c(cc2s1)OCCO3)c1cccc(N2C(=O)CCC2=O)c1,-37.4%
16,Cc1cccnc1NC(=O)c1cccc(S(=O)(=O)N2CCCc3ccccc32)c1,0.8%
17,Cc1ccc(-c2cc(C(F)F)nc(N3CCOCC3)n2)cc1,15.5%
18,COc1ccccc1CNC(=O)N1CCN(c2ccccc2C)CC1,71% (active)
19,OC1(c2cccnc2)CCN(Cc2nnnn2C2CCCCC2)CC1,19.2%
20,Cc1ccc(COc2ccc(-c3nnco3)cc2)cc1,-78.6%
21,COc1ccc(OC)c(S(=O)(=O)Nc2ccc(OCC(=O)O)cc2)c1,3.3%
22,COc1ccc(S(=O)(=O)N/N=C\c2ccc3c(c2)OCO3)c(OC)c1,51.2% (active)
23,Cc1cc(C(C)(C)C)cc(C)c1C[n+]1ccc2ccccc2c1,52.3% (active)
24,O=C1CC(N2CCN(C/C=C/c3ccccc3)CC2)C(=O)N1Cc1cccs1 (stereo unspecified),7.5%

row,SMILES,inhibition
1,O=C1CCN(Cc2ccc([N+](=O)[O-])cc2)CCN1[C@H](CO)c1ccccc1,8.7%
2,O=C(CSc1nnc(-c2ccc(F)cc2)o1)Nc1ccc(S(=O)(=O)N2CCCCCC2)cc1,-4.4%
3,CC1(c2ccccc2)NC(=O)N(CC(=O)Nc2nnc(C3CC3)s2)C1=O (stereo unspecified),-9.7%
4,CC(C)Cc1cc(C(=O)N2CCCC(C(=O)c3cc(F)ccc3F)C2)n(C)n1 (stereo unspecified),23.7%
5,Cc1cc(NC(=O)CSc2ncnc3ccccc23)no1,20%
6,O=C(CCn1cccc1)NCc1ccc(Cl)cc1,5.1%
7,CN1C(=O)/C(=C/c2ccc(OCc3ccc(C(=O)O)cc3)c(Cl)c2)NC1=S,33.9%
8,Clc1cccc(Cl)c1C[n+]1ccc2ccccc2c1,18.8%
9,Cc1c(NC(=O)c2ccccc2)cccc1[N+](=O)[O-],21.3%
10,CNC(=S)NC1CC2CCC(C1)N2Cc1ccccc1 (stereo unspecified),0.2%
11,CC(CCc1ccco1)N(C)S(=O)(=O)c1csc(C(N)=O)c1 (stereo unspecified),15%
12,O=C(COc1ccc(Cl)cc1Cl)Nc1ccc(Cl)cn1,-209%
13,O=C(NCCNc1ccc(Cl)cc1[N+](=O)[O-])c1ccccc1F,-16.6%
14,Cc1ccc(S(=O)(=O)C(C#N)c2nc3ccccc3nc2N2CCCCC2)cc1 (stereo unspecified),7.4%
15,CCCCNC(=S)N/N=C/c1cccc(OCC)c1O,-5.1%
16,COc1cccc(CN2C(=O)C(C)N(C(=O)c3ccccc3)c3ccccc32)c1 (stereo unspecified),51% (active)
17,Cc1ccc(C2(c3ccc(C)cc3)CC2C(=O)Nc2ccc([N+](=O)[O-])cc2O)cc1 (stereo unspecified),52.6% (active)
18,CC1C(=O)N(Cc2ccccc2)c2ccccc2N1C(=O)c1ccccc1 (stereo unspecified),13.9%
19,N#Cc1c2n(c3c(=O)n(Cc4ccccc4Cl)cnc13)CCCCC2,16.9%
20,O=C(Nc1ccc2c(c1)OCO2)C1CCN(Cc2cc3c(cc2O)OCO3)CC1,1.5%
21,CCN1CCN(Cc2ccc(NC(=O)c3ccc(C)c(NC(=O)C(=O)c4c[nH]c5ccccc45)c3)cc2C(F)(F)F)CC1,57% (active)
22,CCOC(=O)N1CCN(C(=O)C2CCCN(c3ncnc4c3nc3n4CCCCC3)C2)CC1 (stereo unspecified),7.5%
23,O=C(O)c1cccc(NC(=S)N/N=C/c2ccccc2OCc2ccc(Br)cc2)c1,0.3%
24,O=C(Nc1ccc(C(=O)OC2CCCCC2)cc1)c1ccncc1,61.2% (active)

row,SMILES,inhibition
1,COc1ccccc1NS(=O)(=O)c1cc(NC(=O)c2cc3ccccc3oc2=O)ccc1C,-25.3%
2,Cc1ccc2c(COC(=O)c3c(C)noc3C)cc(=O)oc2c1,0.4%
3,CSc1nc(Oc2ccc3ccccc3c2)c2ccccc2n1,-0.5%
4,COc1ccc(-n2ncc3c(N4CCC(C)CC4)ncnc32)cc1,-97.6%
5,CCS(=O)(=O)C1=NN2C(=N)/C(=C\c3ccc(OS(=O)(=O)c4ccccc4)c(OC)c3)C(=O)N=C2S1,12.5%
6,COc1ccc(-c2ccc3ccccc3n2)cc1,-226%
7,N#C/C(=C(/O)COC(=O)c1ccc(C#N)cc1)c1nc2ccccc2s1,-9.9%
8,CCCc1cc(C(=O)Nc2ccc(C(=O)c3ccc(F)cc3)cc2)n(C)n1,18.5%
9,COc1cccc(/C=N/NC(=O)C[n+]2ccccc2)c1O,1%
10,NC(=O)CSc1nnc(-c2ccccc2Br)n1-c1cccc(C(F)(F)F)c1,5.9%
11,Cc1nc(SCC(=O)N2CCCc3ccccc32)c2oc3ccccc3c2n1,-6.5%
12,O=C(O)COc1ccccc1/C=N/n1c(C2CCCCC2)n[nH]c1=S,17.3%
13,CNc1nnc(-c2cc3ccccc3oc2=O)s1,-76.8%
14,Cc1cc(/C=c2/sc3nc4ccccc4n3c2=O)c(C)n1-c1ccccn1,3.6%
15,CCc1c(C)nc2c(C)cccc2c1SCCC#N,12.6%
16,O=C1NN=C(c2ccccc2)CC1c1c[nH]c2ccccc12 (stereo unspecified),-14%
17,O=C(CCc1ccccc1Cl)Nc1cccc(S(=O)(=O)N2CCCC2)c1,4%
18,COc1cc(NC(=O)CCS(=O)(=O)c2ccc3c(c2)n(C)c(=O)c(=O)n3C)cc(OC)c1,-1.3%
19,O=C(NC1CCCCC1)C(c1ccc(F)cc1)N(Cc1cccs1)C(=O)CN1C(=O)c2ccccc2S1(=O)=O (stereo unspecified),13.4%
20,O=C(Nc1nc(-c2ccc(-c3ccccc3)cc2)cs1)c1cc([N+](=O)[O-])ccc1N1CCOCC1,6%
21,O=C(c1ccc(Oc2ccc([N+](=O)[O-])cc2Cl)cc1)N1CCCC1,15.1%
22,CC(=O)NS(=O)(=O)c1ccc(NS(=O)(=O)c2ccc3ccccc3c2)cc1,0.7%
23,Cc1ccc(NC(=O)C2CCN(S(=O)(=O)c3ccc4c(c3)NC(=O)C(C)S4)CC2)cc1C (stereo unspecified),16.5%
24,COc1ccccc1CN1CCNC(=O)C1CC(=O)NCCCN1CCCC1=O (stereo unspecified),-4.3%
